From PubChem BioAssay
The source made the active and inactive calls.

How the values were obtained:
[1] = binders of probe aFSTL3 on microarray, primary screen, stem cell growth factor project, biochemical, small-molecule microarray, fluorescence 635/667 (AID 1064); conditions: higher = more signal;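 further: measures binding of the biotinylated anti-FSTL3 antibody to printed compounds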
[2] = binders from COS7 lysate, DM2A8 probe, primary screen, torsin A project, cell lysate, small-molecule microarray, fluorescence 635/667 (AID 1065); conditions: higher = more signal, COS7 lysate expressing mutant human TOR1A
[3] = binders of probe aFGF2 on microarray, primary screen, stem cell growth factor project, biochemical, small-molecule microarray, fluorescence 635/667 (AID 1067); conditions: higher = more signal;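 further: measures binding of biotinylated aFGF2 protein to printed compounds on slides; z-score merges feature fluorescence and signal-to-noise across triplicate slides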
[4] = binders of probe aFGF10 on microarray, primary screen, stem cell growth factor project, biochemical, small-molecule microarray, fluorescence 635/667 (AID 1071); conditions: higher = more signal;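 further: score merges 667 nm spot intensity and signal to noise from triplicate slides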
[5] = target: Neurogenic locus notch homolog protein 2 (Homo sapiens) (UniProt Q04721); assay: Notch2 binders on small-molecule microarrays, primary screen, biochemical, small-molecule microarray, 635 nm fluorescence, stem cell growth factors (AID 1073); conditions: Notch2 binding, higher = more signal
[6] = target: Pro-neuregulin-1, membrane-bound isoform (Homo sapiens) (UniProt Q02297); assay: NRG1 binders on small-molecule microarrays, primary screen, psychiatric disease protein project, biochemical, small-molecule microarray, fluorescence 635/667 (AID 1075); conditions: NRG1 binding, 635 nm fluorescence, higher = more signal;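 further: score combines 667 nm spot fluorescence with signal to noise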
[7] = tested on: Neuregulin-1 EGF-like domain; assay: binders of neuregulin-1 EGF-like domain, primary screen, biochemical, small-molecule microarray, 635 nm fluorescence (AID 1081); conditions: small-molecule microarray binding, higher = more signal;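 further: binding of the protein to compounds printed on small-molecule microarray slides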
[8] = FRG1 promoter luciferase signal modulators, primary screen, FRG1 inhibition for FSHD, cell-based, C2C12 myotubes, firefly/Renilla luciferase, luminescence (AID 1084); conditions: higher = more signal, called active from +8 up or from −8 down
[9] = binders of probe aFST on microarray, primary screen, stem cell growth factor project, biochemical, small-molecule microarray, fluorescence 635/667 (AID 1086); conditions: higher = more signal;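 further: score merges 667 nm fluorescence with signal-to-noise of each printed compound spot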
[10] = binders of probe aHhip on microarray, primary screen, stem cell growth factor project, biochemical, small-molecule microarray, fluorescence 635/667 (AID 1087); conditions: higher = more signal;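 further: score merges spot fluorescence at 667nm with spot signal to noise ratio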
[11] = tested on: PRMT1 (protein arginine N-methyltransferase 1); assay: PRMT1 binders on small-molecule microarrays, primary screen, biochemical, small-molecule microarray, 635 nm fluorescence (AID 1088); conditions: small-molecule microarray binding, higher = more signal;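 further: binding of Prmt1 protein to compounds spotted on small-molecule microarray slides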
[12] = yeast growth modulation, basal conditions, primary screen, YJM789 clinical isolate, OD600, 24 h (AID 1089);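 further: growth of clinical yeast isolate S. cerevisiae YJM 789 seeded 1000 cells per well; test concentration not given here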; conditions: S. cerevisiae YJM789 growth, higher = more signal, called active from +8 up or from −8 down
[13] = fission yeast growth modulation, primary screen, strain 972, OD600, 24 h, no modulator (AID 1090);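 further: basal condition with compound alone and no growth modifier present; test concentration not given here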; conditions: S. pombe 972 growth, higher = more signal, called active from +8 up or from −8 down
[14] = S. cerevisiae growth modulation with rapamycin, primary screen, strain BY4716, OD600, 96 h (AID 1091); conditions: higher = more signal, called active from +8 up or from −8 down; further: test concentration not given here
[15] = target: Torsin-1A-interacting protein 2 (Homo sapiens) (UniProt Q8NFQ8); assay: LULL1 binders on small-molecule microarray, primary screen, cell lysate, human LULL1 lysate, 635/667 nm fluorescence (AID 1092); conditions: hLULL1 lysate binding, 635 nm fluorescence, higher = more signal;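 further: probe is lysate of COS7 cells overexpressing human LULL1; score merges per-feature 667 nm fluorescence with signal-to-noise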
[16] = E. coli growth modulation, two-sided OD650, primary screen, E. coli filamentation project, strain DRC41, 24 h (AID 1093); conditions: OD650, 24 h, higher = more signal, called active from +8 up or from −8 down;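 further: MC1000 strain lacking acrAB efflux and sulA so SOS filamentation is blocked; test concentration not given here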
[17] = small-molecule microarray binders of probe aLefty2, primary screen, biochemical, biotinylated probe, 635/667 nm fluorescence (AID 1094); conditions: higher = more signal;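 further: score merges spot fluorescence near 667 nm with spot signal-to-noise ratio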
[18] = tested on: Noggin (protein binding on small-molecule microarray); assay: Noggin binders on small-molecule microarray, primary screen, biochemical, 635/667 nm fluorescence (AID 1095); conditions: 635 nm fluorescence, higher = more signal;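 further: score merges 667 nm feature fluorescence with signal to noise over triplicate slides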
[19] = target: Neurogenic locus notch homolog protein 3 (Homo sapiens) (UniProt Q9UM47); assay: NOTCH3 binders on small-molecule microarray, primary screen, biochemical, 635/667 nm fluorescence (AID 1096); conditions: NOTCH3 binding, 635 nm fluorescence, higher = more signal
[20] = small-molecule microarray binders of probe aEGFR, primary screen, biochemical, biotinylated probe, 635/667 nm fluorescence (AID 1097); conditions: higher = more signal;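 further: probe is a biotinylated anti-EGFR antibody binding compounds printed on slides; score combines fluorescence near 667 nm and signal to noise of each spot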

Chain of Torsin-1A-interacting protein 2 (Homo sapiens) (Q8NFQ8 whole entry, looked up): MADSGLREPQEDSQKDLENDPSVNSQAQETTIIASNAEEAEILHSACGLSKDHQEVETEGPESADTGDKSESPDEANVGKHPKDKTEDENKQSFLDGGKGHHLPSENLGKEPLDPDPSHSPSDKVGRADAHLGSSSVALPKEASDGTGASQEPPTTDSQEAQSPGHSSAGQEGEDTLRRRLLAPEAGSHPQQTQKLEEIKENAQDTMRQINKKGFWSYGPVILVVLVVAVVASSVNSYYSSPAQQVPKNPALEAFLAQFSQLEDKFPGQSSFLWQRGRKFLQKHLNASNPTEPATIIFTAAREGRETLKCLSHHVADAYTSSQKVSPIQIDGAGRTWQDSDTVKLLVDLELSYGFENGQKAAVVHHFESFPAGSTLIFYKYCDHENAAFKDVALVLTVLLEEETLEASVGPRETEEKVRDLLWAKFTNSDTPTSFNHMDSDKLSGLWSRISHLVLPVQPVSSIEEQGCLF
Chain of Neurogenic locus notch homolog protein 2 (Homo sapiens) (Q04721 whole entry, looked up, canonical isoform): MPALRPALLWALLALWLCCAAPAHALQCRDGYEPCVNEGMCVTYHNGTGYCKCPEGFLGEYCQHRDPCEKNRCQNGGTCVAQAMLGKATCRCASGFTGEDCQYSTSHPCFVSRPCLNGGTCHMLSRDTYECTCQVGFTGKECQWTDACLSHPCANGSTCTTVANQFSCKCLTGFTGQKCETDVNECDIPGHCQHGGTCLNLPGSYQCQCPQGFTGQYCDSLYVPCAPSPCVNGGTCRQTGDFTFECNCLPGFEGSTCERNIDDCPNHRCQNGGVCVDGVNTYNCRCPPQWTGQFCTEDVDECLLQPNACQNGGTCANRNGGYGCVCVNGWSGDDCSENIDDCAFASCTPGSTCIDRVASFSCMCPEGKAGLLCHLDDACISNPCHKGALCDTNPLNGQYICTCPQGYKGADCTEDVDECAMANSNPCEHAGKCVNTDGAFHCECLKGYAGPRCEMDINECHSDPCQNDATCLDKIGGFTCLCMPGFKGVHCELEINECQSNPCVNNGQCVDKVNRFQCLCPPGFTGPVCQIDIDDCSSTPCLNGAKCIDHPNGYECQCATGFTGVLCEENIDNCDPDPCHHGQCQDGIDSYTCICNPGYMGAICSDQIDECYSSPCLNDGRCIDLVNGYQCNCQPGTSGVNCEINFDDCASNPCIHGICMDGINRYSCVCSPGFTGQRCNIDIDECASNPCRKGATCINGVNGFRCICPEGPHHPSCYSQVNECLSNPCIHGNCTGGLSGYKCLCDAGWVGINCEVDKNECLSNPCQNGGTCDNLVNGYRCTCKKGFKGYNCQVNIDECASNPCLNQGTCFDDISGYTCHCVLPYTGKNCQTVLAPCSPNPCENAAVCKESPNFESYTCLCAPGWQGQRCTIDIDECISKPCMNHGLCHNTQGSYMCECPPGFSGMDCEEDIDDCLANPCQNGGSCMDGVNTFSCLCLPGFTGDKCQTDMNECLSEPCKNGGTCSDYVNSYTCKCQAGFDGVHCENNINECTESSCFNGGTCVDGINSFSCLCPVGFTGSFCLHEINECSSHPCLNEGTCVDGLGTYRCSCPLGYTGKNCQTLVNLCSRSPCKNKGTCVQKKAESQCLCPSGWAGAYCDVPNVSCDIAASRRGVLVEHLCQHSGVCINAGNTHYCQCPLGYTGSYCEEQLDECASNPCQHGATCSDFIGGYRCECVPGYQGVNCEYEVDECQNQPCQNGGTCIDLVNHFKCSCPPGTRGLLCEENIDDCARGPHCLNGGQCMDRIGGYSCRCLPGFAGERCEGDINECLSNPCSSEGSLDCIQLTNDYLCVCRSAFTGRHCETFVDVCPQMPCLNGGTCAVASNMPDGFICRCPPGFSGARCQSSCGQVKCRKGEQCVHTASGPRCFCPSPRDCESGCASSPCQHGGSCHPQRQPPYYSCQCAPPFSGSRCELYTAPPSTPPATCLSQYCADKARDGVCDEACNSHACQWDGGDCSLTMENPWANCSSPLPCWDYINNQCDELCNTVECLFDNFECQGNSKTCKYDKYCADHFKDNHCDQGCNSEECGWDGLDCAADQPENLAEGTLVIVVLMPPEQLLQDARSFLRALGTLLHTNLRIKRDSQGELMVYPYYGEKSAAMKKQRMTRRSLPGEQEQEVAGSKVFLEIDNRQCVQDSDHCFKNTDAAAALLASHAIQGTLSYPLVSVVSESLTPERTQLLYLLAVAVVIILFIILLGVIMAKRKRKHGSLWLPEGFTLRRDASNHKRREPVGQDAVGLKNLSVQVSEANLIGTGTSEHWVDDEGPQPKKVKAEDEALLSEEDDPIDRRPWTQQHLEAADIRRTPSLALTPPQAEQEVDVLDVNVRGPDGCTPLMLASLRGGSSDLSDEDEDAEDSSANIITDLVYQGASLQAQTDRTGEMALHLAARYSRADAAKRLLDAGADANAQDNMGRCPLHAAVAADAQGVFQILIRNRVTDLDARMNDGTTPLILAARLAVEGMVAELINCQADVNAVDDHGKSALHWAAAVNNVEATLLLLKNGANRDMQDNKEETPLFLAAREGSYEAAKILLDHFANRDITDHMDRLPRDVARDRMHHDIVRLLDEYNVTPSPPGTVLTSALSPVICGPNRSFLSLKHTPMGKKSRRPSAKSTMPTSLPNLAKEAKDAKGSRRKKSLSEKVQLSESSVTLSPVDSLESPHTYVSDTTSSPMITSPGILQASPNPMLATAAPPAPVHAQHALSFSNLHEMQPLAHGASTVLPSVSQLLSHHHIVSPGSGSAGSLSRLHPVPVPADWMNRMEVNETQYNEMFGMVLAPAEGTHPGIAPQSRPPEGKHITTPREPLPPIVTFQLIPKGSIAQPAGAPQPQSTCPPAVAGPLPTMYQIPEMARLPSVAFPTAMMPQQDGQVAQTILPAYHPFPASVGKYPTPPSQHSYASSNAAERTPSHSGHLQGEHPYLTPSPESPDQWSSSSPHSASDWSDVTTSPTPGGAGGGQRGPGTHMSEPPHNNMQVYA
Chain of Pro-neuregulin-1, membrane-bound isoform (Homo sapiens) (Q02297 whole entry, looked up, the tested form may be a part, canonical isoform): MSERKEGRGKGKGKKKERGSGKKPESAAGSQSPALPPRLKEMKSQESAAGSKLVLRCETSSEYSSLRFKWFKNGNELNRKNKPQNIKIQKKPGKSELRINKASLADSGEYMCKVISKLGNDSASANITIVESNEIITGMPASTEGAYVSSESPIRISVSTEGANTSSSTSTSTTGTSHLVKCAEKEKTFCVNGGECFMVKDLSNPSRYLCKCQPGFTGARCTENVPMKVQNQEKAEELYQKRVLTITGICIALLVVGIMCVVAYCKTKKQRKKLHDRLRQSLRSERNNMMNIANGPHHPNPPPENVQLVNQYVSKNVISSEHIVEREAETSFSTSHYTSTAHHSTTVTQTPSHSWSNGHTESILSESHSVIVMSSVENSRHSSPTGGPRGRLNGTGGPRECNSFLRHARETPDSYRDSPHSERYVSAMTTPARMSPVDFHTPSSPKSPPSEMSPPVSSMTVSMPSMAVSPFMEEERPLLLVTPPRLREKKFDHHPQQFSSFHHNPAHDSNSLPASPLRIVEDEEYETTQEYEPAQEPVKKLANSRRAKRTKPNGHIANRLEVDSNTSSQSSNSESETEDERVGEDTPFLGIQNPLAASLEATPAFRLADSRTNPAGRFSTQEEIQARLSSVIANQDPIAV

Structure (SMILES)	composite z-score [1]	composite z-score [2]	composite z-score [3]	composite z-score [4]	composite z-score [5]	composite z-score [6]	composite z-score [7]	z-score [8]	composite z-score [9]	composite z-score [10]	composite z-score [11]	z-score [12]	z-score [13]	z-score [14]	composite z-score [15]	z-score [16]	composite z-score [17]	composite z-score [18]	composite z-score [19]	composite z-score [20]
CCN(CC)c1ccc(N2CC=CC34O[C@@H]5C=CCOC(=O)[C@@H]5[C@H]3C(=O)N(C(C)CO)[C@@H]4C2=O)cc1 (stereo not given in full)	0.652	-0.893	-0.171	-0.784	-1.58	0.392	0.344	0.403 (inactive)	-0.278	-0.0296	-1.48	-0.185 (inactive)	-1.4 (inactive)	-0.8 (inactive)	-0.151	1.7 (inactive)	-0.0592	-1.39	-0.894	-0.252
CC(C)(C)OC(=O)CC[C@]1(C(=O)NCc2ccccc2)COC(c2ccc(OCCCO)cc2)=N1	0.508	1.3	-0.0675	0.0174	0.431	1.79	1.1	-2.97 (inactive)	0.613	-0.0047	0.712	-1.08 (inactive)	-0.413 (inactive)	-1.64 (inactive)	3.14	1.93 (inactive)	0.0325	-0.148	-0.0559	-0.058
COC(=O)C1=CC(c2ccc(CO)cc2)=CC(C2CC2)N(C)C=C1C(=O)OC (stereo not given)	0.315	0.903	-0.0538	-0.0649	0.115	1.61	0.97	-1.67 (inactive)	0.0593	-0.0994	1.31	-5.61 (inactive)	-4.93 (inactive)	-2.41 (inactive)	2.6	0.585 (inactive)	-0.141	-0.946	-0.464	-0.154
C=CCN1C(=O)[C@]2(O[C@H](CCn3cc([C@H](O)c4ccccc4)nn3)[C@@H]([Si](C)(C)c3ccc(OC)cc3)[C@@H]2C)c2cc(N3CCOC3=O)ccc21	0.264	0.443	-0.154	-0.213	-0.74	0.579	1.16	-2.7 (inactive)	-0.297	-0.0128	1.37	0.326 (inactive)	0.155 (inactive)	4.47 (inactive)	1.41	1.75 (inactive)	-0.23	-0.394	-0.583	-0.232
C=CC[C@@]1(C(=O)NCc2ccccc2)N=C(c2ccc(OCCCO)cc2)O[C@@H]1c1ccccc1	1.17	0.945	-0.0778	-0.523	-0.347	1.61	0.845	-2.56 (inactive)	0.3	-0.191	1.29	-2.54 (inactive)	-4.81 (inactive)	12.3 (active)	3.19	2.92 (inactive)	0.195	-0.469	0.311	-0.147
